This is part of a sample that, as a whole, favours compounds with a hit. Of some 83,000 tested, about 20% had one in any assay.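 Step 1: grow cells in 96-well plates. Step 2: add test compound at a single concentration. Step 3: incubate 48 h. Step 4: record percent growth.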 The source made the active and inactive calls. How the source made its calls: active means growth percent below 10; inactive means the rest.
The molecules below were run on SW-620 colon (assay: NCI-60 one-dose screen, 48 h (100 = growth as untreated, 0 = no growth, -100 = all killed)). Conditions: 10 µM.

SMILES | growth
COc1cc2cc(C(=O)N3C[C@@H](CCl)c4c3cc(OC(=O)N3CCN(C)[C@@H]5CSSC[C@H]53)c3ccccc43)[nH]c2c(OC)c1OC | -9.04% (active)
CC1=C(CCC=O)C2=C(C)C3(CC3)[C@@](C)(O)C(=O)C2=C1 | -74.9% (active)
COC(=O)C[C@](O)(CCC(C)C)C(=O)O[C@@H]1C(OC)=C[C@]23CCCN2CCc2cc4c(cc2[C@H]13)OCO4 | -7.29% (active)
CC[C@]12C=CCN3CC[C@@]4(c5ccc(OC)cc5N(C)[C@H]4[C@@](O)(C(=O)OC)[C@@H]1OC(=O)CCC[P+](C1CCCCC1)(C1CCCCC1)C1CCCCC1)[C@@H]32 | 3.91% (active)
CC1=C2C(=C[C@@](C)(COP(=O)(Oc3ccccc3)Oc3ccccc3)[C@@H]2O)C(=O)[C@@](C)(O)C12CC2 | 29.8% (inactive)
CCOP(=O)(CC(F)(F)C(F)(F)F)OCC | -8.33% (active)
CC(C)C[C@H](NC(=O)CNC(=O)C[C@H]1O[C@@H]2OC3(C)CC[C@H]4[C@H](C)CC[C@@H]([C@H]1C)[C@@]24OO3)B(O)O | 1.51% (active)
C[C@H]1[C@@H](Oc2ccc(-c3cn(-c4ccnc5cc(Cl)ccc45)nn3)cc2)O[C@@H]2OC3(C)CC[C@H]4[C@H](C)CC[C@@H]1[C@@]24OO3 | 27% (inactive)
C[C@H]1[C@H](OC(=O)CCC(=O)N(CCCc2cn(-c3ccc([N+](=O)[O-])cc3)nn2)CCNc2ccnc3cc(Cl)ccc23)O[C@@H]2OC3(C)CC[C@H]4[C@H](C)CC[C@@H]1[C@@]24OO3 | 38% (inactive)
COc1cc2cc(C(=O)N3C[C@@H](CCl)c4c3cc(OC(=O)N3CCN(C)[C@@H]5CSSC[C@@H]53)c3ccccc43)[nH]c2c(OC)c1OC | -6.71% (active)
COc1cc2cc(C(=O)N3C[C@@H](CCl)c4c3cc(OC(=O)N3CCN(C(=O)CCC(=O)N5CCN(C)CC5)[C@@H]5CSSC[C@@H]53)c3ccccc43)[nH]c2c(OC)c1OC | -23.4% (active)
COC(=O)c1ccc(-n2cc(CCCN(CCNc3ccnc4cc(Cl)ccc34)C(=O)CCC(=O)O[C@@H]3O[C@@H]4OC5(C)CC[C@H]6[C@H](C)CC[C@@H]([C@H]3C)[C@@]46OO5)nn2)cc1 | 31.6% (inactive)
CC[C@]12C=CCN3CC[C@@]4(c5ccc(OC)cc5N(C)[C@H]4[C@@](O)(C(=O)OC)[C@@H]1OC(=O)CCC[P+](c1ccc(C)cc1)(c1ccc(C)cc1)c1ccc(C)cc1)[C@@H]32 | -85.2% (active)
CC[C@]12C=CCN3CC[C@@]4(c5ccc(OC)cc5N(C)[C@H]4[C@@](O)(C(=O)OC)[C@@H]1OC(=O)CCCC[P+](c1ccc(C)cc1)(c1ccc(C)cc1)c1ccc(C)cc1)[C@@H]32 | -88.1% (active)
CC1=C(CCC=NNC(N)=O)C2=C(C)C3(CC3)[C@@](C)(O)C(=O)C2=C1 | -20.7% (active)
Cc1ccc2[nH]c(=S)n(-c3ccc(F)cc3)c(=O)c2c1 | 102% (inactive)
CC1=C(COCCOC(=O)c2ccc(S(=O)(=O)F)cc2)C2=C(C)C3(CC3)[C@@](C)(O)C(=O)C2=C1 | 62.3% (inactive)
CC12CCC3(CCC(=O)NCCCNc4ccnc5cc(Cl)ccc45)[C@@](C)(OO[C@]3(C)O1)O2 | 28.9% (inactive)
COC(=O)CCn1c(-c2ccc(-n3cc(-c4ccc(O[C@H]5O[C@@H]6OC7(C)CC[C@H]8[C@H](C)CC[C@@H]([C@H]5C)[C@@]68OO7)cc4)nn3)cc2)nc2ccccc21 | 23.9% (inactive)
CC1=C(C=O)C2=C(C)C3(CC3)[C@@](C)(O)C(=O)C2=C1 | -15.8% (active)
C[C@H]1[C@@H](CC(=O)N[C@@H](Cc2coc3ccccc23)B(O)O)O[C@@H]2OC3(C)CC[C@H]4[C@H](C)CC[C@@H]1[C@@]24OO3 | 2.66% (active)
COC(=O)C[C@](O)(CCC(C)C)C(=O)O[C@H]1C(OC)=C[C@@]23CCCN2CCc2cc4c(cc2[C@@H]13)OCO4 | -27.9% (active)
C[C@H]1[C@H](OC(=O)CCC(=O)N(CCCc2cn(-c3ccc(C#N)cc3)nn2)CCNc2ccnc3cc(Cl)ccc23)O[C@@H]2OC3(C)CC[C@H]4[C@H](C)CC[C@@H]1[C@@]24OO3 | 18.2% (inactive)

Each molecule was assayed on MCF7 breast in the same assay as above. Conditions: 10 µM.

SMILES | growth
COc1cc2cc(C(=O)N3C[C@@H](CCl)c4c3cc(OC(=O)N3CCN(C)[C@@H]5CSSC[C@H]53)c3ccccc43)[nH]c2c(OC)c1OC | -56.2% (active)
CC1=C(CCC=O)C2=C(C)C3(CC3)[C@@](C)(O)C(=O)C2=C1 | -44.2% (active)
COC(=O)C[C@](O)(CCC(C)C)C(=O)O[C@@H]1C(OC)=C[C@]23CCCN2CCc2cc4c(cc2[C@H]13)OCO4 | -19.4% (active)
O=C(/C=C/c1ccc(Cl)cc1)c1nc2ccccc2n1Cc1ccc(F)cc1 | 9.25% (active)
CC[C@]12C=CCN3CC[C@@]4(c5ccc(OC)cc5N(C)[C@H]4[C@@](O)(C(=O)OC)[C@@H]1OC(=O)CCC[P+](C1CCCCC1)(C1CCCCC1)C1CCCCC1)[C@@H]32 | -72.2% (active)
CC1=C2C(=C[C@@](C)(COP(=O)(Oc3ccccc3)Oc3ccccc3)[C@@H]2O)C(=O)[C@@](C)(O)C12CC2 | 4.25% (active)
CC(=O)Oc1ccccc1C(=O)NC([Se])=NC1CCCCC1 | 1.18% (active)
CCOP(=O)(CC(F)(F)C(F)(F)F)OCC | 9.98% (active)
CC(C)C[C@H](NC(=O)CNC(=O)C[C@H]1O[C@@H]2OC3(C)CC[C@H]4[C@H](C)CC[C@@H]([C@H]1C)[C@@]24OO3)B(O)O | 19.1% (inactive)
C[C@H]1[C@@H](Oc2ccc(-c3cn(-c4ccnc5cc(Cl)ccc45)nn3)cc2)O[C@@H]2OC3(C)CC[C@H]4[C@H](C)CC[C@@H]1[C@@]24OO3 | 19.3% (inactive)
C[C@H]1[C@H](OC(=O)CCC(=O)N(CCCc2cn(-c3ccc([N+](=O)[O-])cc3)nn2)CCNc2ccnc3cc(Cl)ccc23)O[C@@H]2OC3(C)CC[C@H]4[C@H](C)CC[C@@H]1[C@@]24OO3 | 10.4% (inactive)
COc1cc2cc(C(=O)N3C[C@@H](CCl)c4c3cc(OC(=O)N3CCN(C)[C@@H]5CSSC[C@@H]53)c3ccccc43)[nH]c2c(OC)c1OC | -8.94% (active)
COc1cc2cc(C(=O)N3C[C@@H](CCl)c4c3cc(OC(=O)N3CCN(C(=O)CCC(=O)N5CCN(C)CC5)[C@@H]5CSSC[C@@H]53)c3ccccc43)[nH]c2c(OC)c1OC | -92.4% (active)
COC(=O)c1ccc(-n2cc(CCCN(CCNc3ccnc4cc(Cl)ccc34)C(=O)CCC(=O)O[C@@H]3O[C@@H]4OC5(C)CC[C@H]6[C@H](C)CC[C@@H]([C@H]3C)[C@@]46OO5)nn2)cc1 | -49.6% (active)
O=C([Se]C1C=CCCC1)c1ccc(C(=O)[Se]C2C=CCCC2)s1 (configuration not stated) | -37.1% (active)
O=C(/C=C/c1cccc(Br)c1)c1nc2ccccc2n1Cc1ccc(F)cc1 | 8.41% (active)
CC[C@]12C=CCN3CC[C@@]4(c5ccc(OC)cc5N(C)[C@H]4[C@@](O)(C(=O)OC)[C@@H]1OC(=O)CCC[P+](c1ccc(C)cc1)(c1ccc(C)cc1)c1ccc(C)cc1)[C@@H]32 | -76.3% (active)
O=C(NC([Se])=NC1CCCCC1)c1ccccc1 | 29.8% (inactive)
O=C(/C=C/c1ccc(F)cc1)c1nc2ccccc2n1Cc1ccc(F)cc1 | 7.32% (active)
O=C(/C=C/c1ccccc1)c1nc2ccccc2n1Cc1ccc(Br)cc1 | -48.7% (active)

SMILES | growth
C=CC[Se]C(=O)c1cncc(C(=O)[Se]CC=C)c1 | -42.7% (active)
COc1ccc(OC)c(/C=C/C(=O)c2nc3ccccc3n2Cc2ccc(F)cc2)c1 | 2.95% (active)
O=C(/C=C/c1ccc(F)cc1)c1nc2ccccc2n1Cc1ccc(Br)cc1 | -27.4% (active)
CC[C@]12C=CCN3CC[C@@]4(c5ccc(OC)cc5N(C)[C@H]4[C@@](O)(C(=O)OC)[C@@H]1OC(=O)CCCC[P+](c1ccc(C)cc1)(c1ccc(C)cc1)c1ccc(C)cc1)[C@@H]32 | -81.2% (active)
CC(C)N=C([Se])NC(=O)c1cccs1 | 1.79% (active)
CC1=C(CCC=NNC(N)=O)C2=C(C)C3(CC3)[C@@](C)(O)C(=O)C2=C1 | -74.8% (active)
Cc1ccc2[nH]c(=S)n(-c3ccc(F)cc3)c(=O)c2c1 | 95% (inactive)
C#CC[Se]C(=O)c1ccc2n[se]nc2c1 | 31.6% (inactive)
CC1=C(COCCOC(=O)c2ccc(S(=O)(=O)F)cc2)C2=C(C)C3(CC3)[C@@](C)(O)C(=O)C2=C1 | 10.9% (inactive)
CC12CCC3(CCC(=O)NCCCNc4ccnc5cc(Cl)ccc45)[C@@](C)(OO[C@]3(C)O1)O2 | 9.36% (active)
O=C(/C=C/c1ccc(Br)cc1)c1nc2ccccc2n1Cc1ccc(Br)cc1 | 3.68% (active)
COC(=O)CCn1c(-c2ccc(-n3cc(-c4ccc(O[C@H]5O[C@@H]6OC7(C)CC[C@H]8[C@H](C)CC[C@@H]([C@H]5C)[C@@]68OO7)cc4)nn3)cc2)nc2ccccc21 | 11.1% (inactive)
CC1=C(C=O)C2=C(C)C3(CC3)[C@@](C)(O)C(=O)C2=C1 | 14% (inactive)
N#C[Se]CC(=O)Nc1cccc(C(F)(F)F)c1 | 6% (active)
CCC[Se]C(=O)c1ccc(C(=O)[Se]CCC)s1 | -34.6% (active)
C[C@H]1[C@@H](CC(=O)N[C@@H](Cc2coc3ccccc23)B(O)O)O[C@@H]2OC3(C)CC[C@H]4[C@H](C)CC[C@@H]1[C@@]24OO3 | 12% (inactive)
O=C(/C=C/c1ccco1)c1nc2ccccc2n1Cc1ccc(F)cc1 | 8.93% (active)
COC(=O)C[C@](O)(CCC(C)C)C(=O)O[C@H]1C(OC)=C[C@@]23CCCN2CCc2cc4c(cc2[C@@H]13)OCO4 | -17% (active)
C[C@H]1[C@H](OC(=O)CCC(=O)N(CCCc2cn(-c3ccc(C#N)cc3)nn2)CCNc2ccnc3cc(Cl)ccc23)O[C@@H]2OC3(C)CC[C@H]4[C@H](C)CC[C@@H]1[C@@]24OO3 | -28% (active)

From PubChem BioAssay (NCI)
